Screening results from PubChem BioAssay.
ELG1 repair inh: blocks ELG1-dependent DNA repair in HEK293T cells | HEK293T ELG1-luciferase reporter, luminescence, 16 h; DNA damage induced by 5-fluorouridine | Potency, µM (doses to about 46.1 µM), for the others: top-dose activity change, negative = inhibition, most hits filed as inhibitors | actives 2.3% (n = 330,000) | AID 504467; further: on the % scale 0 is the no-effect control and ±100 the full control effect; nearly all actives have a fitted effect of over 55% in size
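DMSO vehicle served as the neutral condition. Each well held 2,000 cells given 5-fluorouridine plus compound; after 16 hr at 37 °C/5% CO2, ONE-Glo was added and luciferase measured 30 min later.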
FLuc counter: firefly luciferase modulation, counter-screen for miR-21 project; P08659; purified FLuc, Km substrates, luminescence inhibition; Potency, µM (titrated, usually from 57.5 µM), for inactives: top-dose activity change, negative = inhibition, most hits filed as inhibitors; actives 6.9% (n = 360,000); AID 588342;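 further: plate controls were vehicle for no effect and reference inhibitor for full effect; nearly all actives have a fitted effect of over 55% in size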
Target sequence (P08659 whole entry, looked up): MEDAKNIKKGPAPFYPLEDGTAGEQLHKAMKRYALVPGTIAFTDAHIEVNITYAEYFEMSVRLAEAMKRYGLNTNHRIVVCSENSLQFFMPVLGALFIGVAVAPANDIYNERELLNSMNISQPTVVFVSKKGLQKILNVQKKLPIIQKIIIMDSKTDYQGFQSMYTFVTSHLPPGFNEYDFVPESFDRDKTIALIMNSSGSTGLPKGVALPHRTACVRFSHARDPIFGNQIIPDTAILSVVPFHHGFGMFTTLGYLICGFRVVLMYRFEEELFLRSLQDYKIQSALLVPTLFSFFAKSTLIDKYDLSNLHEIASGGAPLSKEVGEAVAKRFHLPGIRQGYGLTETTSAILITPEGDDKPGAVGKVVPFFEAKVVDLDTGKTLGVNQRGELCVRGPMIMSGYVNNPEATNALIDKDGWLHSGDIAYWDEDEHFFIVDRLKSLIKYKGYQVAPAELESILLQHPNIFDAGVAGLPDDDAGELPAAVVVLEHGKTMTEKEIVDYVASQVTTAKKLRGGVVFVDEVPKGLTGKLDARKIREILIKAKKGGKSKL
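Purified P. pyralis luciferase (10nM final) with 10uM D-luciferin and 10uM ATP (Km levels) in 50mM Tris acetate pH 7.5, 10mM Mg acetate, 0.01% Tween-20, 0.05% BSA; qHTS 6-point titration, ~60 µM downward; luminescence read.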
Rab9 promoter act: activates the Rab9 promoter; Potency, µM (top dose mostly 9.22 µM), without a hit: at the highest dose activation, negative = inhibition, actives largely listed as activators; actives 2.8% (n = 320,000); Huh7 Rab9 promoter-luciferase reporter, luminescence, 24 h; further: % of control where 0% means no effect; nearly all actives have a fitted effect of over 60% in size
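Huh7 cells stably carrying a Rab9 promoter-luciferase reporter, 1500 cells per well in OP-MEM I with 10% FBS, treated with compound 24 hours at 37C. Luciferase activity read by luminescence after 10 minutes with Amplite reagent.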
SMN2 splice enh: enhancers of SMN2 splice variant expression | HEK293 SMN2-luciferase splicing reporter, luminescence, 30-36 h | Potency, µM (top dose mostly 46.1 µM), inactives show at the highest dose activity change, positive = activation, actives largely listed as activators | actives 2.8% (n = 210,000); further: % of control where 0% means no effect; nearly all actives have a fitted effect of over 55% in size
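HEK293 cells carry an SMN2 minigene-luciferase reporter in which exon 7 inclusion puts luciferase in frame. Cells were seeded at 2000 cells/well, attached for 10-12 hours, then exposed to compounds for 30-36 hours at 37C before ONE-Glo luminescence.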
ELG1 genotoxic: inducers of genotoxicity in HEK293T ELG1-luciferase cells; actives 1.3% (n = 330,000); HEK293T ELG1-luciferase reporter, luminescence, 16 h; Potency, µM (highest dose often 46 µM), inactives show top-dose activity change, positive = activation, usual class: activators; further: % of control where 0% means no effect; nearly all actives have a fitted effect of over 60% in size
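HEK293T cells expressing luciferase-tagged ELG1 were treated with compound or DMSO for 16 hr at 37°C. Luciferase activity was then read after 30 min with ONE-Glo at room temperature; rising signal flags genetic stress.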
NPC1 prom act: activators of NPC1 promoter; Huh7 NPC1 promoter luciferase reporter, 24 h; actives 2.4% (n = 320,000); Potency, µM (titrated, usually from 9.22 µM), for inactives: top-dose activation, usual class: activators; further: % of control where 0% means no effect; nearly all actives have a fitted effect of over 60% in size
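Compounds in DMSO were transferred onto Huh7 NPC1-luciferase reporter cells pre-incubated 2 h; after 24 h at 37 °C, Amplite reagent was dispensed and luminescence recorded 10 min later.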
Starred values were filed as active, the others as inactive; ? = inconclusive; . = no result given; [ ] = dose if it differs, or a comment. In the library only some 9.3% were active in any assay of this set; here they are far more common. The call rests on the fitted dose curve; in most records, active means well fitted curve in the direction sought with a large enough effect; inconclusive means small, poorly fitted or top-dose-only effect, or another doubt; inactive means no such curve, though single readings can be large; an effect the other way counts as inactive or inconclusive. Potency means the concentration at half of the fitted maximal effect.

SMILES	ELG1 repair inh	FLuc counter	Rab9 promoter act	SMN2 splice enh	ELG1 genotoxic	NPC1 prom act
O=C1CN(C(=O)C2CCC(=O)N(CCc3ccc(Cl)cc3)C2)CCN1 (configuration not stated)	20%	2%	16%	.	3%	-6%
O=C(CN1CCN(c2ccccc2O)CC1)Nc1ccccc1C(=O)NCCc1ccccc1	?	.	?	.	-4%	?
Cc1ccc(C)c(NC(=S)N2CCC(NC(=O)c3cccc(F)c3)CC2)c1	2%	-4%	8%	.	-2%	0%
COCc1ccc(C(=O)N(C)CC2CCCN(CCc3ccc(Cl)cc3)C2)o1 (configuration not stated)	-5%	-2%	0%	.	-6%	8%
S=C(NCCc1ccccc1)NCc1cccc(Cl)c1	12%	-14%	6%	.	3%	17%
CCCc1ccc(C(=O)CCC(=O)O)cc1	?	24µM*	5%	-6%	19%	8%
O=C(Cc1ccc([N+](=O)[O-])cc1)Nc1cccc(C(=O)N2CCCCC2)c1	?	.	.	.	-3%	.
COc1ccc(-c2noc(-c3cc(C(C)C)[nH]n3)n2)cc1	.	21µM*	.	.	.	.
COc1cc(/C=N/NC(=O)c2ccccn2)ccc1OC(=O)c1ccccc1Br	1%	4.8µM*	?	.	-5%	?
COc1ccc(CC(=O)O/N=C(\N)c2ccccn2)cc1	?	12µM*	18%	.	?	10%
COc1ccc(/C=C/c2nnc(NC(=O)c3ccco3)s2)cc1	1%	2.7µM*	-2%	.	7%	-8%
Cc1ccc(C(=O)Nc2cc(Cl)ccc2OC(=O)c2ccc(C)cc2)cc1	?	21µM*	4µM*	14µM*	23%	?
CN(C)/C=C/C(=O)c1ccc(Br)s1	?	?	27%	11%	?	-1%
CC(=O)Oc1ccc(N2C(=O)C3C4C=CC(CO)(O4)C3C2=O)cc1 (configuration not stated)	19%	?	21%	13%	0%	0%
O=C(Nc1cccc(Cl)c1)Nc1ccc2nccnc2c1	?	19µM*	2.2µM*	.	-2%	2.8µM*
CCOC(=O)C(=CNc1nc(-c2ccc3ccccc3c2)cs1)C(=O)OCC	8%	-14%	17%	.	-1%	7%
CC(=O)Nc1cc2cc(NS(=O)(=O)c3ccc(C)cc3)ccc2oc1=O	6%	1%	-2%	.	?	-4%
CCCCOc1ccc(C(=O)N2CCCC2)cc1	?	?	25%	11µM*	18µM*	21%
CCOC(=O)C1CCCCN1C(=O)c1oc2c(Cl)cc(C)cc2c1C (configuration not stated)	-1%	12µM*	4%	.	-1%	2%
O=C(COC(=O)c1cc(-c2ccccc2)nc2c(Cl)cccc12)c1ccc(F)cc1	.	-2%	.	-16%	.	.
C=CCSc1n[nH]c(-c2ccccc2)n1	?	?	28%	16%	?	28%
CC1CCN(C(=O)C2CCN(c3ncnc4c3nc3n4CCCCC3)CC2)CC1	-3%	-2%	0%	.	-8%	-3%
Cc1ccc(S(=O)(=O)NCC(C)n2cncn2)cc1C (configuration not stated)	2%	0%	-3%	.	0%	-4%
COc1ccc(Nc2nc(C)c3ccccc3n2)cc1	?	-5%[2.3 µM]	2.5µM*	35µM*	?	?
Cc1ccccc1Cn1c(CN2CCCC(C)C2)nc2c1c(=O)n(C)c(=O)n2C (configuration not stated)	.	0%	.	-11%	.	.
SMILES	ELG1 repair inh	FLuc counter	Rab9 promoter act	SMN2 splice enh	ELG1 genotoxic	NPC1 prom act
N/C(=N\OC(=O)CC1CCCCC1)c1ccccn1	?	0.6µM*	15%	16%	?	20%
CCOC(=O)Cc1csc(NC(=O)/C=C\c2ccccc2Cl)n1	4%	1.5µM*	?	.	8%	27%
O=C(NC(=O)c1ccc(F)cc1F)Nc1ccc(Cl)cc1	?	-10%	2.2µM*	.	13%	?
Cn1c(COc2ccc(C(=O)O)cc2)nc2ccccc21	13%	-20%	0%[1.84 µM]	.	0%	-4%
Fc1cccc(/C=N/Nc2ccc3ccccc3n2)c1	?	0.48µM*	?	2.5µM*	?	1.1µM*
NS(=O)(=O)c1cc(Cl)c(NC(=O)COC(=O)c2ccccn2)c(Cl)c1	16%	2%	-5%	.	2%	-2%
CCNC(=S)NNC(=O)c1csc(C(C)C)c1	?	-23%	?	11µM*	14%	22%
Cc1ccc(-c2nc3c(c(SCC(=O)N4CCOCC4)n2)Cc2c(CO)cnc(C)c2O3)cc1	?	-1%	-2%	.	-8%[9.26 µM]	2%
CSc1nc2ccc(NC(=O)C3CCCO3)cc2s1 (configuration not stated)	?	12µM*	3.5µM*	13µM*	10µM*	3.5µM*
CCOc1cc(/C=N/NC(=O)c2ccc(CN3CCOCC3)cc2)ccc1OC	-8%	-11%	-3%	-11%	-4%	-8%
CC(=O)Nc1ccc(S(=O)(=O)N/N=C/c2cccnc2)cc1	0%	3%	-2%	.	-2%	2%
COc1cc(NC(=O)C2CCCN(S(=O)(=O)c3ccc4c(c3)CCCN4C(C)=O)C2)cc(OC)c1 (configuration not stated)	9.2µM*	3%	11%	.	-3%	-4%
O=C(NCc1ccccn1)c1ccc(Cl)c(S(=O)(=O)N2CCCCCC2)c1	-18%	7%	-12%	.	-11%	-7%
COc1cc(NC(=O)c2ccc(C)c(Cl)c2)ccc1NC(=O)c1cc2ccccc2o1	.	3%	.	7%	.	.
CC(C)Oc1ccc(/C=C/C(=O)NCC2COc3ccccc3O2)cc1 (configuration not stated)	-24%	15µM*	-5%	.	-4%	3%
CCCCN(C)CCN1C(=O)C2C(C(=O)Nc3ccc(OC)cc3)C3C=CC2(O3)C1C(=O)NC1CCCCC1 (configuration not stated)	27%	2%	-5%	.	-2%	6%
CC(C)C[C@@H](COc1ccccc1)N1CCN(C)CCC1=O	0%	2%	-9%	.	2%	1%
CCCNC(=O)c1oc2ccc3c(c2c1C)C(=O)CC(C)(C)O3	?	2.4µM*	1.8µM*	13µM*	?	1.8µM*
Cc1sc(NC(=O)C2CSC3(C)CCC(=O)N23)nc1-c1ccc(F)cc1 (configuration not stated)	18µM*	-3%	-3%	.	-13%	-2%
Cc1ccc(/C=C/C(=O)c2c(C)nc3ccccn23)cc1	?	1.1µM*	1.4µM*	?	16%	?
O=c1c2c3c(sc2nc2n1N=C(c1cccs1)CS2)CCCC3	?	0.19µM*	0.63µM*	-23%	?	0.63µM*
COc1ccc(OC)c(CCNC(=O)Cn2nc(C)c3c(C)n(-c4ccccc4)nc3c2=O)c1	7.3µM*	2%	-6%	.	-6%	-3%
CC(=O)Oc1cccc(/C=C2\Sc3ccccc3C2=O)c1	0%	1.7µM*	-3%	.	-2%	0%
Cc1onc(-c2ccccc2)c1C(=O)Nc1sc2c(c1C#N)CCC(C)C2 (configuration not stated)	?	?	-3%	-14%	-6%	0%
